Data published in paper PMC4336329 (PLoS ONE, 2015).
The whole screen tested about 310,000 compounds, of which about 2,200 (0.71%) showed an effect of 50% or more. The effect is printed as a negative number. This is one part of a sample in which strong results are shown more often than they occur.

Biological target: human ether-à-go-go-related gene (hERG) potassium channel (human, UniProt Q12809)
Test: primary screen, population patch clamp on CHO cells stably expressing hERG; higher = less effect of the substance

Chain of human ether-à-go-go-related gene (hERG) potassium channel (Q12809 whole entry, looked up): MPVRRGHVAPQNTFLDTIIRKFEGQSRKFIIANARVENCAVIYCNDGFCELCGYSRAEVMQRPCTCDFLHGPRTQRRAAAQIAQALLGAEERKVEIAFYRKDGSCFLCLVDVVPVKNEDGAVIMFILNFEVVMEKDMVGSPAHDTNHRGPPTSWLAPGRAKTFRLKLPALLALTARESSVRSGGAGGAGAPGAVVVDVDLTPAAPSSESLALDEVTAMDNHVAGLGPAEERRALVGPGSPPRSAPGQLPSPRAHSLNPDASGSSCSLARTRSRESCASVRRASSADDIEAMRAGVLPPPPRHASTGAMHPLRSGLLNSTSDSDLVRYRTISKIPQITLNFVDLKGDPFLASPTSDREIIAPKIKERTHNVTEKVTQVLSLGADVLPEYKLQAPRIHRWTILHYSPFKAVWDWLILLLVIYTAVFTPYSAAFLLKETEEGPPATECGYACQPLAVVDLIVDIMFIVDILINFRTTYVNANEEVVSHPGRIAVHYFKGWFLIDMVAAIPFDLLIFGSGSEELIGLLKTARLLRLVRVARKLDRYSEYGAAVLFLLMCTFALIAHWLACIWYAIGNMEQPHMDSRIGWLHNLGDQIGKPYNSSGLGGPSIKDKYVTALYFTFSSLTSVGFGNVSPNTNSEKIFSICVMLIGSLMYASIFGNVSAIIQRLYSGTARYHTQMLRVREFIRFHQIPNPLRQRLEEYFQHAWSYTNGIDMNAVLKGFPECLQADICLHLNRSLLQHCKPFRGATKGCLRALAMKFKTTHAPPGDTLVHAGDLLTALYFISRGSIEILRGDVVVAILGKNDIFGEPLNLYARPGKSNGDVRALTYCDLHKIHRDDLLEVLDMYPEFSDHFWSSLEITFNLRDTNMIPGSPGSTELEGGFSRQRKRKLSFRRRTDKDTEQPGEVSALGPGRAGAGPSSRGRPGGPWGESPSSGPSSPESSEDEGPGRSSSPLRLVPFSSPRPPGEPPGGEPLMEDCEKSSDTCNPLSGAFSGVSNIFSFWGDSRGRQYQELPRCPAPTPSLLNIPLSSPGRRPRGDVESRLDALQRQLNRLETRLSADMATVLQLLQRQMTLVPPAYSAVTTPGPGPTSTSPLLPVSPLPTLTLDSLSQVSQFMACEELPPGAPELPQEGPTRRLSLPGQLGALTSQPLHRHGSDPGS

Row | SMILES | hERG current change (%, negative = inhibition) at 1uM [%]
1 | Cc1cc(C(=O)NC2CCCc3c2cnn3-c2ccc(C)c(C)c2)no1 (stereo not drawn) | 1.86
2 | CCC(=O)c1ccc(OCC(O)CN2CCN(C(c3ccccc3)c3ccccc3)CC2)cc1 (stereo not drawn) | -51.4
3 | O=C(NCCc1ccccc1)/C(=C\c1cccc([N+](=O)[O-])c1)NC(=O)c1ccco1 | -50.6
4 | OCCN(Cc1nc(-c2ccc3c(c2)OCO3)no1)Cc1cccs1 | 7.42
5 | COc1ccc(COC(=O)C2=C(C)NC(=O)NC2c2ccc(OC)c(OC)c2)cc1 (stereo not drawn) | 12.4
6 | CN1C2CCC1CC(N(CCc1ccccc1)C(=O)c1ccc(Cl)cc1)C2.Cl (stereo not drawn) | -78.8
7 | CN(Cc1ccccc1)C(=O)c1ccc(NC2=NC3CS(=O)(=O)CC3S2)cc1 (stereo not drawn) | -3.47
8 | CN(C)CCNc1nc2c(c(=O)[nH]c(=O)n2C)n1CC(O)COc1ccc(Cl)cc1 (stereo not drawn) | 5.04
9 | O=C1C2C3C=CC(C3)C2C(=O)N1CCN1CCN(S(=O)(=O)/C=C/c2ccccc2)CC1 (stereo not drawn) | 11
10 | O=C(CSc1nc2c(sc3ccccc32)c(=O)n1CCc1ccccc1)NCc1ccco1 | 2.54
11 | Cc1ccnc(SCc2cc(=O)c(OC(=O)c3ccccc3)co2)n1 | 15
12 | Cl.O=C(c1ccco1)N1CCN(CCCCOc2ccc(F)cc2)CC1 | -74.8
13 | CNc1nc(SC)nc2ccccc12 | 16.4
14 | Cc1ccc(NC(=O)CSc2ccc3nnc(-c4ccccn4)n3n2)cc1 | 5.84
15 | O=C(CN1CCCCCC1)NCc1ccccc1 | 11.8
16 | COc1ccc(O)c(CN2CCC(n3nccc3NC(=O)c3ccccc3Cl)CC2)c1 | -15.4
17 | Cc1ccc(NC(=O)c2cc(NC(=O)CCC(=O)O)ccc2N2CCCCC2)cc1 | 11.9
18 | CCN(CC)c1ccc(NC(=O)c2cc(OC)cc(OC)c2)c(C)c1 | -2.35
19 | Cc1ccccc1C(=O)Nc1ccnn1C1CCN(Cc2ccccn2)CC1 | -14.6
20 | CN(C)CCCN=Cc1c(O)n(Cc2ccccc2)c(=O)c2ccccc12 | -25.5
21 | Cc1c(N=C/C=C2/N(C)c3ccccc3C2(C)C)c(=O)n(-c2ccccc2)n1C | -5.46

Row | SMILES | hERG current change (%, negative = inhibition) at 1uM [%]
22 | CCn1c(NC(=O)C(C)C)c2ccccc2nc1=O | 2.18
23 | COc1ccc(N2CCN(CC(O)c3c[nH]c4ccc(OC)cc34)CC2C)cc1 (stereo not drawn) | -50.6
24 | Cc1ccc(-c2cc(C(=O)N3CCCc4ccccc43)no2)cc1 | -75.5
25 | CC(C)(C)c1ccc(S(=O)(=O)N2CCC(c3nc4ccc(Cl)cc4[nH]3)CC2)cc1 | 7.6
26 | COc1ccc(C(=O)N2CCC(C(=O)c3ccc(F)cc3)CC2)cc1 | -66.1
27 | CCN(CC)S(=O)(=O)c1cccc(C(=O)Oc2cccc(NC(=O)c3cccs3)c2)c1 | 7.05
28 | O=C(CN1CCN(Cc2ccccc2)CC1)Nc1nc2ccccc2s1 | -24.1
29 | Cc1ccccc1-c1nc(CN2CCC(C(=O)NCCC3=CCCCC3)CC2)c(C)o1 | -32
30 | Cc1ccc(S(=O)(=O)N2CCN(c3ccccc3)CC2)cc1C(N)=O | -52
31 | Cc1cccc(OCc2n(CC(=O)OC3CC(C)CCC3C(C)C)c3ccccc3[n+]2C)c1.[Cl-] (stereo not drawn) | -12.2
32 | Cc1c(C(=O)N2CCN(c3ccc([N+](=O)[O-])cc3)CC2)oc2ccccc12 | -12.9
33 | CN(CCc1ccccn1)Cc1ccc(Cl)c(Cl)c1 | -0.903
34 | CCOc1ccc(C(=O)CCC(=O)N(CC)CC(=O)NCc2ccc(Cl)cc2)cc1 | -8.36
35 | O=P(O)(O)C(O)C(F)(F)C(F)(F)C(F)(F)C(F)F (stereo not drawn) | 21.8
36 | O=C(CN1C(=O)C2CCCCN2C(=O)c2ccccc21)N1CCCc2ccccc21 (stereo not drawn) | 15.1
37 | O=C(CSc1ccccc1)Nc1ccc2c(c1)OCCO2 | 8.08
38 | CCCC(=O)Nn1cnc2c(c1=O)C1(CCCCC1)Cc1ccccc1-2 | 7.68
39 | CSc1ccc(C(=O)C2CCCN(Cc3cccc4nccnc34)C2)cc1 (stereo not drawn) | -82
40 | CCOP1(=S)Oc2cc3c(cc2C(C(=O)OC)(C(F)(F)F)O1)OCO3 (stereo not drawn) | 5.27
41 | O=C(NC1CCN(Cc2ccc(Cl)cc2Cl)CC1)c1ccccc1 | -6.37
42 | Cc1ccc(N2C(=O)C3CC(c4ccccc4)=C4C5C=CC(C6C(=O)N(c7ccc(C)cc7)C(=O)C56)C4C3C2=O)cc1 (stereo not drawn) | -74.5

Row | SMILES | hERG current change (%, negative = inhibition) at 1uM [%]
43 | COc1ccc(-c2noc(CCC(=O)NCCCN3CCC(C)CC3)n2)cc1 | 9.03
44 | CCC(=O)Nc1ccc(S(=O)(=O)Nc2cccc(C)c2)cc1OC | 6.57
45 | O=C(N/C(=C\c1ccc([N+](=O)[O-])cc1)C(=O)N1CCCCC1)c1ccco1 | -41.5
46 | CN1CCN(CC(O)COc2ccc(Cl)cc2)CC1.Cl (stereo not drawn) | -5.93
47 | Cc1ccc(S(=O)(=O)N(CC(O)CN2CCOCC2)c2cccc([N+](=O)[O-])c2)cc1 (stereo not drawn) | 2.27
48 | O=C(Cc1coc2cc3c(cc12)CCC3)NC1CCCCCCC1 | 0.112
49 | COC(=O)c1ccc(CN2CCC(Oc3ccc(C(=O)N4CCCCC4)cc3)CC2)cc1 | -11.3
50 | COc1cc(CN2CCN(c3cccc(C)c3C)CC2)cc(Br)c1O | 1.25
51 | COc1ccc(-c2oc3cccnc3c2C#CC2(O)CCCCC2)cc1 | 6.61
52 | CCC(C)Nc1nc(-c2ccccn2)nc2ccccc12 (stereo not drawn) | -11.6
53 | CSCCC(NC(=O)c1ccco1)C(=O)N1CC=C(c2ccccc2)CC1 (stereo not drawn) | -1.93
54 | CC1CN(C(=O)CCC(=O)NCc2ccccc2)c2cc(Cl)ccc2O1 (stereo not drawn) | 0.521
55 | Cc1ccc2c(c1)nnn2C1CCN(CC(=O)Nc2ccc(F)cc2)CC1 | -20.7
56 | COc1cccc(-c2nc(CS(=O)(=O)CC(=O)NCCCN3CCN(C)CC3)c(C)o2)c1 | 11.2
57 | Cc1cc(=O)n(C)c(=O)n1CCCCOc1ccc([N+](=O)[O-])cc1 | -66.8
58 | COc1cccc(Nc2nnc(Cc3cccnc3)c3ccccc23)c1 | -83.2
59 | Oc1ccc(N2CCN(c3ccnc4cc(Cl)ccc34)CC2)cc1 | 5.36
60 | N#Cc1ccccc1S(=O)(=O)N1CCN(CC(=O)Nc2ccccc2C(=O)NC2CC2)CC1 | -25.4
61 | S=C(Nc1ccccc1)Nc1ccc(Br)cc1 | 14.5
62 | CCOC(=O)CSc1cn2c(n1)CCC2 | 14.5
63 | CCc1ccc2c(CN(CC)Cc3nc4ccccc4c(=O)[nH]3)cc(=O)oc2c1 | -60.5

Row | SMILES | hERG current change (%, negative = inhibition) at 1uM [%]
64 | COc1ccc(CNC(=O)CN2CCC(C(=O)c3ccc(OC)cc3)CC2)cc1 | -15.3
65 | COc1ccccc1Nc1nc(N)nc(CN(C)C2CCCCC2)n1 | -11.7
66 | Cc1ccc(NP(=O)(Oc2ccccc2F)Oc2ccccc2F)cc1 | -1.69
67 | Cc1cccn2c(CN3CCCC(c4ccccc4)C3)c(C(=O)N3CCOCC3)nc12 (stereo not drawn) | -53.3
68 | COc1ccc(CN2CCN(CCCc3ccccc3)CC2)c(OC)c1 | -64.9
69 | C=CCN1C(=O)C(CC(=O)NCC)SC1=Nc1ccccc1CC (stereo not drawn) | 11.7
70 | NC(=O)CC(NC(=O)Cc1cccc2ccccc12)c1ccc(NCCCN2CCCC2=O)c([N+](=O)[O-])c1 (stereo not drawn) | 8.49
71 | Cc1onc(-c2ccccc2)c1C(=O)OCc1nnc(-c2ccc([N+](=O)[O-])cc2)o1 | -51.2
72 | O=C1c2ccccc2C(=O)N1Cc1cccnc1 | 15.6
73 | Cc1oc(-c2ccc(Cl)cc2)nc1CN1CCCC(C(=O)NC2CC2)C1 (stereo not drawn) | -18.2
74 | Cc1ccc(NC(=O)N2CCCCCC2)cc1 | 0.321
75 | Cc1ccc(C2=N/C(=C\c3cccnc3)C(=O)O2)cc1 | 3.52
76 | CCN1C2=NCCCN2c2ccccc21.Cl | 2.9
77 | CN(C)c1cc(NC(=O)CNC(C)(C)CC(C)(C)C)c2ccccc2n1.O=C(O)C(=O)O | -7.36
78 | CCc1cc2c(NCCN3CCCCC3)ncnc2s1.Cl | -55.9
79 | c1ccc(Cc2noc(CN3CCCN(C4Cc5ccccc5C4)CC3)n2)cc1 | -66
80 | CCCCn1c(NC(=O)c2ccco2)c(C(=O)OCC)c2nc3ccccc3nc21 | -22
81 | CCc1cc2c(=O)c(-c3nc4ccccc4n3C)c(CCCC(=O)O)oc2cc1OC(=O)C(C)(C)C | 14.8
82 | CCOC(=O)CSc1nc2ccccc2c(=O)n1CC1COc2ccccc2O1 (stereo not drawn) | 6.59
83 | CCn1c(SCC(=O)NCCc2ccccc2)nnc1C(C)C | 12
84 | COc1ccc(/C=C2\SC(=S)N(N3CCOCC3)C2=O)c(OC)c1 | 10.2
